Shown are actives, neighbours in structure and some others; about 2.6% of the full set was active somewhere.
TCR act = Activators of T cell receptors: qHTS campaign | Potency, µM (top dose mostly 9.22 µM), usual class: activators | 330,000 tested, under 10 active | primary human leukocytes, anti-CD3, IL-2 HTRF, 48 h | AID 504894, 2011
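Primary human leukocytes incubated 48 hr with anti-CD3 beads plus compound, without co-stimulation. Secreted IL-2 measured by HTRF (europium cryptate/d2 anti-IL-2 pair, 320 nm excitation, 665 nm emission).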
A549 viability = Nrf2 qHTS screen for inhibitors: counterscreen for cytotoxicity; A549 ARE-Fluc cells, CellTiter-Fluor viability, 18-24 h; Potency, µM (doses to about 46 µM), hits mostly inhibitors; hit rate 0.16% among 390,000
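Cytotoxicity counterscreen: CellTiter-Fluor fluorescence was measured in A549 ARE_Fluc cells after 18-24 h of compound exposure in a concentration series. The subsequent BugLite luminescent read reports ARE-luciferase activity.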
AT treatment = qHTS Assay for Identifying a Potential Treatment of Ataxia-Telangiectasia; F2112 A-T fibroblasts, KAP-1 phosphorylation AlphaLISA; neocarzinostatin DNA damage 30 min before lysis; Potency, µM (highest dose often 57.5 µM), usual class: activators; hit rate 0.19% among 320,000; further: nearly all actives have a fitted effect of over 45% in size
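hTERT-immortalized A-T patient fibroblasts (F2112), 500 cells/well in OPTI-MEM, 1% FBS, got compounds for 60 min, then NCS for 30 min at 37C. Lysates were then assayed for phospho-KAP-1 by AlphaLISA (anti-pKAP1 donor, anti-KAP1 acceptor beads), 6 hr at 25C.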
Nrf2 activator = qHTS of Nrf2 Activators; AREc32 ARE-luciferase reporter (MCF7-derived line), luminescence, 24 h; Potency, µM (doses to about 46.1 µM), usual class: activators; hit rate 0.31% among 410,000; AID 624171, 2012; further: nearly all actives have a fitted effect of over 65% in size
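Luciferase luminescence (Steady-Glo, 30 min at room temperature) served as the read-out of ARE activation in AREc32 cells treated with compounds for 24 hr at 37 deg C.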
Nrf2 block = Nrf2 qHTS screen for inhibitors | A549 ARE-Fluc reporter, luciferase luminescence, 18-24 h | AID 504444, 2011 | hit rate 2.1% among 360,000 | Potency, µM (series often up to 46 µM), most hits filed as inhibitors; further: nearly all actives have a fitted effect of over 60% in size
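Concentration-response testing used A549 ARE_Fluc cells at 5000 cells/well. Following an 18-24 h compound incubation, viability was read by fluorescence (Ex 405/Em 525) and luciferase output by luminescence.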
CCT modulator = High-Throughput Screening for Modulators of Cytosolic Chaperonin Activity; purified chaperonin ATPase assay, HTRF ADP detection, 30 min; activity change, % (test concentration not listed), hits read low; hit rate 0.3% among 360,000; AID 651819, 2012; in the data active means activity change below about -30%
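TRiC at 40 or 20 nM final (batch-dependent) in 30 mM Tris pH 7.4, 100 mM KCl, 5 mM MgCl2, 1 mM DTT, with compound at single 76 uM and 10 uM ATP, 30 min at 37 deg C. ADP detected by HTRF Transcreener, 665/615 ratio.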
A number is an active result; i = inactive; ? = inconclusive; nt = not tested or not shown; ! = not confirmed by another sample. Unless noted, the call rests on the fitted dose curve; in most records, active means well fitted curve in the direction sought with a large enough effect; inconclusive means small, poorly fitted or top-dose-only effect, or another doubt; inactive means no such curve, though single readings can be large; an effect the other way counts as inactive or inconclusive.

SMILES	TCR act	A549 viability	AT treatment	Nrf2 activator	Nrf2 block	CCT modulator
CCOc1ccc(CCNC(=O)COC(=O)c2oc3ccccc3c2COC)cc1OCC	i	i	i	i	i	i
COC(=O)c1cc(S(=O)(=O)NCC2CCN(Cc3ccccc3F)CC2)c[nH]1	i	i	i	i	i	i
CCOC(=O)CCCCCC(=O)Nc1ccc2c(c1)C(=O)N([C@@H](C)CO)C[C@H](C)[C@H](CN(C)C(=O)NC(C)C)OCCCC[C@H](C)O2	nt	nt	nt	i	nt	i
COc1ccc2c(Cl)c(C(=O)NN)sc2c1	nt	i	i	i	15µM	i
CC(Oc1ccc(F)cc1)C(=O)Nc1cc(S(=O)(=O)N2CCOCC2)ccc1N1CCCCC1 (stereo not given)	i	?	i	i	20.6µM	i
CCCCCCCCCCCCCCCC[n+]1cccc2ccccc21	i	i	i	i	25.9µM	i
Cc1cccc(N(CC(O)CON=C2c3ccccc3-c3ccccc32)S(C)(=O)=O)c1 (stereo not given)	nt	?	i	i	18µM	i
CCCc1c(C(=O)N/N=C(\C)c2ccccc2O)nnn1-c1nonc1N	nt	nt	nt	i	nt	i
CCC(C(=O)Nc1cc(F)ccc1F)n1nc(C)c2c(C)n(-c3ccc(C)cc3)nc2c1=O (stereo not given)	i	?	i	i	23.1µM	i
CN1c2ccc(Cl)cc2-c2nc(SCC(=O)NCc3ccc(F)cc3)ncc2S1(=O)=O	nt	i	nt	i	?	nt
Cc1ccc(NS(=O)(=O)c2ccc(Cl)c(C(=O)Nc3ccccc3-c3nc4ccccc4[nH]3)c2)cc1C	i	i	i	i	23µM	i
CCOC(=O)c1ccc(N2C(=O)c3n[nH]c(C)c3C2c2ccccc2OC)cc1 (stereo not given)	nt	i	nt	i	8.2µM	nt
O=c1cc(CSc2nnc(-c3cccs3)n2Cc2ccccc2)nc2sc3ccccc3n12	i	i	i	i	25.9µM	i
Cc1cc(Cn2nc(-c3ccccc3C)cc2C(=O)O)on1	i	i	i	i	i	i
O=C(/C=C/c1ccccc1)c1cc(Br)ccc(=O)c1O	i	?	i	?	18µM	i
Cc1cc(C)c(S(=O)(=O)NCC(c2cccs2)S(=O)(=O)c2ccccc2)c(C)c1 (stereo not given)	nt	i	nt	?	nt	nt
COc1cc(C(=O)NC2CCCc3c2cnn3-c2ccccc2F)cc(OC)c1OC (stereo not given)	i	i	i	i	6.5µM	i
O=C(CCl)NCCCN(C(=O)C(Cl)Cl)c1ccc([N+](=O)[O-])cc1	i	?	i	11.2µM	?	i
CC(C)C(NS(=O)(=O)c1ccc2c(c1)oc(=O)n2C)C(=O)NCCc1ccccc1 (stereo not given)	nt	i	nt	i	i	nt
CC(C)NC(=O)c1ccc(-n2c(-c3ccccc3)cc3c2CCCC3)cc1	nt	i	nt	?	i	nt
O=C(CNC(=O)c1ccc(-c2ccccc2)cc1)OCc1c(Cl)cccc1Cl	i	i	i	i	i	i
Cn1cccc1/C=C1\SC(=Nc2ccccc2)NC1=O	i	?	i	i	i	i
CC(C)(C)OC(=O)CC12CCCCC1NC(=O)O2 (stereo not given)	i	i	i	i	i	-49
COc1ccc(-c2nc3ccc(Cl)cc3c(=O)n2Cc2ccccc2)cc1COc1ccc(NC(C)=O)cc1	nt	i	nt	nt	i	nt
CC(C)(C)OC(=O)Cc1nnc(-c2cc3ccccc3[nH]2)s1	nt	i	nt	nt	?	nt
SMILES	TCR act	A549 viability	AT treatment	Nrf2 activator	Nrf2 block	CCT modulator
Cc1ccc(OCC(=O)N2CCN(c3nnc(-c4ccc(C)cc4)c4ccccc34)CC2)cc1	i	?	i	i	18.4µM	i
O=C(COC(=O)c1ccc([N+](=O)[O-])cc1)Nc1ccc(Cl)cn1	i	i	i	i	?	i
O=C(Nc1ncnc2sc3c(c12)CCC3)c1ccco1	i	i	nt	0.794µM	i	i
Fc1ccc(-c2csc3[n+]2CCS3)cc1	i	i	i	i	16µM	i
C=Cc1cccc(NC(=O)c2ccc(NC(=O)c3ccco3)cc2)c1	i	i	i	i	10µM	i
CN(C)CCOc1ccc(C(C)(C)c2ccccc2)cc1	nt	i	i	i	i	i
O=C1/C(=C\c2ccco2)SC(=S)N1c1ccc(O)cc1	i	i	i	i	i	i
CCN(CCCNC(=O)CNC(=O)c1nn(-c2ccc(OC)c(OC)c2)c(=O)c2ccccc12)c1ccccc1	i	i	i	i	?	i
Fc1c(F)c(F)c(N/N=C/c2c[nH]c3ccccc23)c(F)c1F	i	i	i	13µM	i	i
O=c1[nH]c2ccc(S(=O)(=O)N3CCN(S(=O)(=O)c4c(F)cccc4F)CC3)cc2[nH]c1=O	nt	i	nt	nt	i	nt
CCOc1ccc(N2C(=O)C(CC(=O)Nc3ccc(F)cc3)N(Cc3ccccn3)C2=S)cc1 (stereo not given)	i	i	i	i	?	i
CCOC(=O)N1CCN(c2ncnc3c2[nH]c2ccc(OC)cc23)CC1	i	i	i	i	?	i
COc1ccccc1NC(=O)CSc1ccc(-c2sc(C)nc2C)nn1	nt	i	nt	i	nt	nt
CC(C)(C)c1ccc(OCCC(=O)Nc2cccc(S(=O)(=O)NC3=NCCCCC3)c2)cc1	i	?	i	i	18.4µM	i
COc1cccc(C2c3c(ncn(-c4ccccc4)c3=N)Oc3ccc4ccccc4c32)c1 (stereo not given)	nt	15µM!	nt	nt	15µM!	nt
CCOC(=O)c1ccc(N2C(=O)c3n[nH]c(-c4ccco4)c3C2c2ccc(F)cc2)cc1 (stereo not given)	nt	i	nt	i	?	nt
COc1cc(C(=O)N/N=C(\c2ccccc2)c2ccccn2)cc(OC)c1OC	i	?	i	i	4.6µM	i
O=C(c1ccc2c(c1)N(Cc1ccc(F)cc1)C(=O)c1ccccc1S2=O)N1CCC(Cc2ccccc2)CC1 (stereo not given)	nt	i	nt	i	23µM	nt
CC1(C)Cc2c(c(-c3ccco3)nc3sc4c(NCCN5CCOCC5)ncnc4c23)CO1	i	i	i	i	i	i
Cc1ccc(S(=O)(=O)c2nc(-c3ccc(Cl)cc3)oc2N2CCCCCC2)cc1	nt	i	nt	i	?	nt
Cc1ccccc1NC(=O)CSC1=Nc2ccccc2C2=NC(CCC(=O)NCc3ccccc3)C(=O)N12 (stereo not given)	nt	i	nt	i	?	nt
O=[N+]([O-])c1cccc(-c2nnc(-c3ccccc3F)o2)c1	i	i	i	12.6µM	?	i
COc1ccc(CC(=O)O/N=C(\N)c2ccncc2)cc1OC	nt	nt	nt	i	nt	i
CCCCC(CC)C(=O)Nc1ncc([N+](=O)[O-])s1 (stereo not given)	i	18µM	i	i	9.2µM	i
O=C(Nc1ccccn1)c1ccc(Br)s1	nt	i	i	16µM	?	i
CN(C)c1ccc(/C=C/c2ccc3ccccc3n2)cc1	i	?	i	i	?	i
